Columns and labels:
Format in all cases: functional
[1] = molecular target: Solute carrier family 2, facilitated glucose transporter member 1 (Homo sapiens) (UniProt P11166); experiment: ST_JUDE_LEISH: Cytotoxicity at 2uM final concentration against transgenic Leishmania Mexicana promastigotes LmGLUT1 that are glucose transport deficient and complemented with the human glucose transporter GLUT1. Activity is measured by DNA content using SYBR green in vitro
[2] = molecular target: Hexose transporter 1 (Plasmodium falciparum) (UniProt O97467); experiment: ST_JUDE_LEISH: Cytotoxicity at 2uM final concentration against transgenic Leishmania Mexicana promastigotes LmPfHT that are glucose transport deficient and complemented with the Plasmodium falciparum hexose transporter. Activity is measured by DNA content using SYBR green in vitro
[3] = molecular target: Glucose transporter (Leishmania mexicana) (UniProt O61059); experiment: ST_JUDE_LEISH: Cytotoxicity at 2uM final concentration against transgenic Leishmania Mexicana promastigotes LmGT2 that are glucose transport deficient and complemented with the L. Mexicana glucose transporter 2. Activity is measured by DNA content using SYBR green in vitro

Solute carrier family 2, facilitated glucose transporter member 1 (Homo sapiens), sequence (P11166 whole entry): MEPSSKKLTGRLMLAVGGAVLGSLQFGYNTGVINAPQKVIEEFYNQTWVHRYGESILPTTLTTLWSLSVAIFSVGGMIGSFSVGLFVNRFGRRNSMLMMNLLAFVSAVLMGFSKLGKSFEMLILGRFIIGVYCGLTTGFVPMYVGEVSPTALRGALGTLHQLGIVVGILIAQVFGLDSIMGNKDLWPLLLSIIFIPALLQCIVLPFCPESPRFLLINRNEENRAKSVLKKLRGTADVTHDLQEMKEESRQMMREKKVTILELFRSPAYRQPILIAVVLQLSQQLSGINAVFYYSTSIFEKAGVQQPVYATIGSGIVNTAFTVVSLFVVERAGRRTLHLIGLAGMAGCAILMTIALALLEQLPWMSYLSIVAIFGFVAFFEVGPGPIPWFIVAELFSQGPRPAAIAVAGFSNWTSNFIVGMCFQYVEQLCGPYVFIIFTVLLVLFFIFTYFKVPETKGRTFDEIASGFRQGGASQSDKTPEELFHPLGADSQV

Compound	inhibition [1]	inhibition [2]	inhibition [3]
Cc1cccc2nc(-c3ccc(-c4ccc(NC(=O)Nc5cccc(C#N)c5)cc4)cc3)[nH]c12	9.74%	6.91%	7.39%
FC(F)(F)c1ccc2[nH]c(-c3ccc(-c4cccc(CNCc5cnn(-c6ccccc6)n5)c4)cc3)nc2c1	2.04%	1.86%	-0.02%
CCCCNCc1ccc(-c2nc(CN(CCCn3ccnc3)C(=O)Nc3ccc(CC)cc3)cs2)cc1	7.74%	6.29%	6.91%
O=C(Nc1ccccc1O)c1ccc(Oc2cccc(C(=O)Nc3ccccc3O)c2)cc1	3.99%	4.01%	1.13%
CCc1cc2c(N)nc(N)nc2nc1-c1ccccc1	4.22%	3.93%	0.81%
CN1CCCC(CN2CCN(Cc3cccc(-c4ccc(-c5nc6ccccc6[nH]5)s4)c3)CC2)C1 (stereo not drawn)	7.08%	6.85%	3.05%
CCCCC1=CC2C(=O)C(C(=O)OC)=CN=C2C=C1OCc1ccccc1 (stereo not drawn)	-0.41%	-2.57%	-1.77%
C=CCc1cccc(CN2CCC(c3cc(O)nc(-c4ccccn4)n3)CC2)c1O	8.38%	10.4%	0.24%
CCc1ccc(-c2nc3cc(NC(=O)c4cc([N+](=O)[O-])cc([N+](=O)[O-])c4)ccc3o2)cc1	2.33%	1.19%	2.3%
COc1ccc(-c2nc(NC(=O)CS(=O)(=O)c3ccc(OC)cc3)sc2C)cc1	2.15%	2.85%	3.47%
CC[C@H](N/C(=N\c1ccc(-c2ccccc2)cc1)Nc1ccc(C#N)cc1O)c1ccccc1	4.55%	3.4%	2.55%
CS(=O)(=O)c1ccc(CCNCc2ccc(-c3ccc(CNC4CCN(Cc5ccccc5)CC4)cc3)nc2)cc1	-0.83%	-1.16%	-2.69%
Fc1ccc(C2N=C(SCCSC3=NC(c4ccc(F)cc4)C(c4ccc(F)cc4)N3)NC2c2ccc(F)cc2)cc1 (stereo not drawn)	1.34%	3.1%	3.33%
Cc1cccc2nc(-c3ccc(-c4cccc(CN5CCN(CCN6CCOCC6)CC5)c4)s3)[nH]c12	0.45%	-1.04%	0.64%
CCOC(=O)c1ccc(COc2ccc(C)nc2)cc1	-1.54%	-0.85%	0.17%
O=C(c1ccc([N+](=O)[O-])o1)N1CCN(c2nc3c(Cl)cccc3s2)CC1	39.8%	37.4%	4.58%

From ChEMBL document CHEMBL3433997, “St. Jude Leishmania screening dataset” (2016)
